PubChem BioAssay (NCATS)
Results filed as inconclusive are left out. Active and inactive are the calls of the source. Calls follow the shape of the dose curve; as a rule, active = well fitted cell-killing curve with a large enough effect; inconclusive = small, poorly fitted or top-dose-only effect; inactive = no such curve, though single readings can be large or run the other way.

Assay: qHTS of pediatric cancer cell lines to identify multiple opportunities for drug repurposing: Confirmatory screen for Rh41 cells (AID 1347123);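 also: 48 h compound exposure; nearly all actives have a fitted effect of over 60% in size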
Settings: Rh41 rhabdomyosarcoma cells, viability/cytotoxicity qHTS; series mostly up to 45.9 µM
Procedure, shortened: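 Viability after 48 h compound treatment at 37C, 500-1,000 cells/well, read as ATP luminescence with CellTiter-Glo. Primary screens used 11-point (MIPE, 0.78 nM-46 µM) or 8-point (NPC, 0.59 nM-46 µM) final concentrations; follow-up screens used 11-point dilutions.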
Potency is read from the fitted curve at half-maximal effect.

SMILES | Potency
CC[C@@]1(O)C(=O)OCc2c1cc1n(c2=O)Cc2c-1nc1ccccc1c2/C=N/OC(C)(C)C | 522 nM (active)
CO[C@@H]1[C@@H](OC)[C@H](C)[C@@](O)(CC(=O)O)O[C@H]1[C@H](C)[C@H]1O[C@@]2(CC[C@@](C)([C@H]3CC[C@@](C)([C@@H]4O[C@@H]([C@H]5O[C@](C)(O)[C@H](C)C[C@@H]5C)C[C@@H]4OC4C[C@H](OC)[C@@H](OC)[C@H](C)O4)O3)O2)C[C@H](O)[C@H]1C (some centres undefined) | 465 nM (active)
COc1c(C)c2c(c(O)c1C/C=C(\C)CCC(=O)OCCN1CCOCC1)C(=O)OC2 | 2330 nM (active)
Nc1ccc2cc3ccc(N)cc3nc2c1 | 5850 nM (active)
